NPR1 antag – blocks ANP-stimulated signaling of human Npr1 receptor; 1.6% of 76,000 active; AID 1347048; P16066; Potency, µM (doses to about 46.3 µM), without a hit: at the highest dose activity change, negative = inhibition, most hits filed as inhibitors; HEK293 hNpr1 GloSensor cGMP, ANP-stimulated luminescence; calls by dose curve; also: % is scaled to controls: 0 for no effect and ±100 for the full control effect; nearly all actives have a fitted effect of over 60% in size
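Compound pre-incubated 30 min at room temperature on GloSensor-loaded HEK293 cells stably carrying hNpr1 and the pGS-40F cGMP biosensor. Stimulation uses hNppA at 0.1 nM final; luminescence is taken at baseline and 20 min post-agonist.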
FLuc inh-1 – inhibitors of firefly (Photinus pyralis) luciferase | P08659 | Potency, µM (doses to about 115 µM), actives largely listed as inhibitors | purified P. pyralis luciferase, luminescence, biochemical | AID 1347043 | 2.5% of 76,000 active; also: % is scaled to controls: 0 for no effect and ±100 for the full control effect; nearly all actives have a fitted effect of over 65% in size
Target sequence (P08659 whole entry, looked up): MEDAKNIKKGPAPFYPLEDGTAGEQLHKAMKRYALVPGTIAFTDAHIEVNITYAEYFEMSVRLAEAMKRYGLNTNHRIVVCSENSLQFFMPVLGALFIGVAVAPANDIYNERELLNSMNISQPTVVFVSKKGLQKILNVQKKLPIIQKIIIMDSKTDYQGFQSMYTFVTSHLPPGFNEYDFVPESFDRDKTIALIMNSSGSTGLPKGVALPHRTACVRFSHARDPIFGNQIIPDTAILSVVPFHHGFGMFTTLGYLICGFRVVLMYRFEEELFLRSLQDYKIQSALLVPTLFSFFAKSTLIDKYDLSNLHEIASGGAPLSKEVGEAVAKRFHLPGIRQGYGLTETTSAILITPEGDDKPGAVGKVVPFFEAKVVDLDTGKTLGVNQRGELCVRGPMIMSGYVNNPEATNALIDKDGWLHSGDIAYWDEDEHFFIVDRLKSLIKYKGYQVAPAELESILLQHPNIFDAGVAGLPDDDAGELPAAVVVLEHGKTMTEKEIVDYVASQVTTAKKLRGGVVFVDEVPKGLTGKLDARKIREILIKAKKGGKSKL
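FLuc 10nM, D-luciferin 10uM, ATP 10uM, Mg acetate 10mM, Tris acetate pH 7.5, Tween/BSA; cpd qHTS; enzyme added last; CCD luminescence.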
HEK293 viab – cell viability loss counter-screen | HEK-293-SNCA-luc viability, GF-AFC fluorescence, 24 h | Potency, µM (highest dose often 57.1 µM), for inactives: at the highest dose activity change, negative = cytotoxicity, most hits filed as cytotoxic | 0.12% of 150,000 active | AID 1671193;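 also: 0% = DMSO-treated cells and -100% = medium-only wells without cells; nearly all actives have a fitted effect of over 30% in size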
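Cytotoxicity counterscreen: after 24 h compound treatment of genome-edited SNCA-luciferase HEK-293 cells, live-cell protease substrate GF-AFC read by fluorescence after 30 min; activity scaled between DMSO (0%) and medium-only (-100%), curves Hill-fitted.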
HEK cytotox – cytotoxic compounds in HEK 293 cells. HEK 293 viability, ATP luminescence (CellTiter-Glo), 48-72 h. Potency, µM (titrated, usually from 115 µM), for inactives: at the highest dose activity change, negative = cytotoxicity, most hits filed as inhibitors. 6.6% of 94,000 active. AID 1345083; also: % is scaled to controls: 0 for no effect and ±100 for the full control effect; nearly all actives have a fitted effect of over 60% in size
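Luminescence from cellular ATP, measured with CellTiter-Glo, indicates HEK 293 viability. Cells plated at 250 cells/well are treated with compound for 48 or 72 hr at 37 degree Celsius before reagent addition.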
NIH3T3 tox – kills NIH 3T3 cells. NIH 3T3 viability, CellTiter-Glo ATP luminescence, 48-72 h. 4.3% of 94,000 active. Potency, µM (top dose mostly 96.7 µM), without a hit: top-dose activity change, negative = cytotoxicity, actives largely listed as inhibitors; also: % is scaled to controls: 0 for no effect and ±100 for the full control effect; nearly all actives have a fitted effect of over 55% in size
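NIH 3T3 cells at 400 cells/well received 23 nL of compound by pintool and were incubated 48 or 72 h at 37 °C. Viability was read as ATP-coupled CellTiter-Glo luminescence.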
SNCA expr inhib – reduces expression of the alpha-synuclein gene. Potency, µM (top dose mostly 57.2 µM), for the others: at the top dose activity change, negative = inhibition, hits mostly inhibitors. 0.17% of 140,000 active. HEK-293 SNCA-luciferase knock-in, luminescence, 24 h;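 also: plate controls were DMSO cells for no effect and cell-free wells for full effect; nearly all actives have a fitted effect of over 45% in size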
FLuc SDR -ATP – firefly luciferase binding stabilization, ATP absent. Purified FLuc-C-HiBiT, Nano-Glo HiBiT luminescence, no ATP. 7.8% of 1,300 active. AID 1963318. Potency, µM (doses to about 32.7 µM), for the others: top-dose activation (signal gain), usual class: activators. shares compounds with FLuc inh-1; also: nearly all actives have a fitted effect of over 55% in size
FLuc SDR ATP – firefly luciferase binding stabilization, ATP added. shares compounds with FLuc inh-1. purified FLuc-C-HiBiT + ATP, HiBiT complementation luminescence. Potency, µM (series often up to 32.7 µM), for the others: top-dose activation (gain of signal), actives largely listed as activators. 8.7% of 1,300 active. AID 1963319;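 also: signal reports ligand binding via conformational change of the enzyme rather than luciferase catalysis; % of control where 0% means no effect; nearly all actives have a fitted effect of over 55% in size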
FLuc inh-2 – firefly luciferase enzyme inhibition. shares compounds with FLuc inh-1. purified FLuc-C-HiBiT enzyme, luciferin luminescence. Potency, µM (doses to about 32.7 µM), without a hit: top-dose activity change, negative = inhibition, actives largely listed as inhibitors. 42% of 1,300 active. AID 1963320; also: % is scaled to controls: 0 for no effect and ±100 for the full control effect; nearly all actives have a fitted effect of over 70% in size
Starred values were filed as active, the others as inactive; i = inactive; ? = inconclusive; / = no result given; [ ] = remark or other dose. In the library only some 7.2% were active in any assay of this set; here they are far more common. Unless noted, calls follow the shape of the dose curve; as a rule, active = well fitted curve in the direction sought with a large enough effect; inconclusive = small, poorly fitted or top-dose-only effect, or another doubt; inactive = no such curve, though single readings can be large; an effect the other way counts as inactive or inconclusive. Potency is read from the fitted curve at half-maximal effect.

SMILES	NPR1 antag	FLuc inh-1	HEK293 viab	HEK cytotox	NIH3T3 tox	SNCA expr inhib	FLuc SDR -ATP	FLuc SDR ATP	FLuc inh-2
CCCc1ccc(-c2nc(C3CCOC3)no2)cc1 (configuration not stated)	?	1.1µM*	-6%	?	-21%	6%	15%	?	7µM*
CCOC(=O)N1CCc2c(sc(NCc3sccc3C)c2C(=O)Nc2ccc(OC)cc2OC)C1	/	/	3%	/	/	?	8%	?	5µM*
O=C(Nc1nc2ccccc2s1)c1ccc2c(c1)OCCN(CCC(F)(F)F)C2	?	13µM*	-20%[87.6 µM]	20µM*	?	60%[87.6 µM]	13%[49.3 µM]	10%[49.3 µM]	?
O=C(O)c1cccc(-c2noc(-c3cccc(Cl)c3)n2)c1	/	/	/	/	/	/	12µM*	0.022µM*	0.007µM*
CCc1noc([C@@H]2CC(F)(F)CN2C(=O)c2cc(C3CC3)[nH]n2)n1	4%	i	5%	i	-4%	-4%	/	/	/
c1ccc(COc2cccc(-c3nc4ccccc4s3)c2)cc1	/	/	/	/	/	/	26%	18%	5µM*
Cc1ccc(-c2cc(N3CCC(CNC(=O)c4ccc5nc[nH]c5c4)CC3)n[nH]2)cc1	-25%	14µM*	0%	?	?	63%	20%	15%	?
Cc1ccccc1-c1cccc(COc2cnc3c(ccn3CC(=O)O)c2)c1	/	/	/	/	/	/	9%[49.3 µM]	6%[49.3 µM]	?
COc1ccccc1OC(C)C(=O)Nc1cccc(-c2nc3ccccc3s2)c1 (configuration not stated)	/	/	8%	/	/	86%	10%	7%	?
Nc1nc2c([nH]c(=S)n2C2OC(CO)C(O)C2O)c(=O)[nH]1 (configuration not stated)	/	/	/	/	/	/	0%	-1%	2.5µM*
Cn1ccc2c(C(=O)NCc3cccnc3)nc(-c3ccc([S+](C)(=O)[O-])cc3)cc21	2%[70.6 µM]	i	-9%[87.6 µM]	?	?	-5%[87.6 µM]	/	/	/
CCCC(=O)N1CCN(c2nc3ccc(F)cc3s2)CC1	/	/	-6%	/	/	-20%	25%	?	11µM*
COc1ccccc1OCc1nnc(C(=O)N2CCC[C@@H]2C(c2ccccc2)c2ccccc2)n1-c1ccccc1	-8%	i	?	?	-28%	?	/	/	/
O=C(c1ccc(F)cc1)N1CCC(n2c(=O)[nH]c3ccccc32)CC1	/	/	-8%[87.6 µM]	?	-22%[138 µM]	0%[87.6 µM]	/	/	/
COc1cccc(CC(=O)N2CCCn3nc(C)c(-c4ccccc4C(C)C)c32)c1	?	i	?	?	?	?	/	/	/
CNS(=O)(=O)c1ccc(CN2CCC3(CCNCC3)C2)cc1	5%	i	-9%	4%	2%	-2%	/	/	/
Cn1c(=O)c2ccnn2c2ccc(C(=O)Nc3ccc4c(c3)OCCO4)cc21	-27%	10µM*	-24%	35µM*	-19%	-9%	26%	20%	9.9µM*
CN(Cc1ccccc1)Cc1cn([C@H]2CO[C@H]3[C@@H]2OC[C@@H]3NCc2ccc(N(C)C)cc2)nn1	6%	i	-7%	-22%	-16%	-17%	/	/	/
Cc1cc(C)cc(NC(=O)C2CCN(C(=O)c3ncn4c3COC(c3ccccc3)C4)CC2)c1 (configuration not stated)	-3%	8.9µM*	-2%	6%	i	121%	16%	?	3.1µM*
CCC(=O)NCCC1CCN(C(=O)Nc2ccc(C)cc2)CC1	-1%	13µM*	14%	12%	i	-10%	?	?	?
COc1ccc(C(=O)N[C@@H]2CCC[C@@H]2C(=O)N2CCN(c3cccc(Cl)c3)CC2)cn1	0%	i	?	?	?	?	/	/	/
O=C(Nc1ccccc1)c1nc2c(o1)CCN(Cc1ccc(F)cc1)CC2	18µM*	8.9µM*	-1%[87.6 µM]	?	?	64%[87.6 µM]	20%[49.3 µM]	17%[49.3 µM]	?
Cc1ccc(-n2ncc3c(N4CCCCC4)ncnc32)cc1Cl	/	/	7%	/	/	7.1µM*	8.8µM*	1.8µM*	0.79µM*
Clc1ccc(Nc2ncc(-c3cccnc3)c3c2OCC3)cc1	-22%[70.6 µM]	5µM*	-2%[87.6 µM]	?	?	204%[87.6 µM]	11%[49.3 µM]	8%[49.3 µM]	?
CCNc1cc(N2CCC(CCC(=O)NCCc3ccccn3)CC2)ncn1	-8%	i	-14%	-6%	-24%	?	/	/	/
SMILES	NPR1 antag	FLuc inh-1	HEK293 viab	HEK cytotox	NIH3T3 tox	SNCA expr inhib	FLuc SDR -ATP	FLuc SDR ATP	FLuc inh-2
Cc1csc(NC(=O)c2nc3c(o2)CCN(Cc2ccccc2F)CC3)n1	-21%[70.6 µM]	4.5µM*	1%[87.6 µM]	?	?	54%[87.6 µM]	?	18%[49.3 µM]	?
CN(Cc1cnn(C)c1)C(=O)c1csc2nc(-c3ccc(C(F)(F)F)cc3)cn12	?	4.5µM*	-2%	?	?	27%	?	?	4.4µM*
Cc1c(C(=O)Nc2ccc(C(=O)O)cc2)nnn1-c1ccccc1	/	/	10%	/	/	-53%	7µM*	0.078µM*	0.078µM*
CCc1cccc(NC(=O)Cn2c(=O)c(-c3noc(C)n3)c3n(c2=O)CCCCC3)c1	0%	i	-1%	0%	-6%	-3%	/	/	/
Cc1ccc(-c2ncc(NC(=O)c3ccccc3F)cn2)cc1	?	0.56µM*	1%	6%	i	58%	26%	?	2µM*
COCC(=O)N1CCN(c2nccc(Nc3ccc(OC)cc3)n2)CC1	/	/	4%	?	?	156%	/	/	/
CCOC(=O)c1cc(-c2ccccc2)nn1Cc1ccccc1	/	/	-13%	/	/	202%	15%	12%	-6%
O=C1NC2(CCN(Cc3ccsc3)C2)OCc2ccccc21 (configuration not stated)	0%[70.6 µM]	i	-8%[87.6 µM]	-15%[172 µM]	-20%[138 µM]	-29%[87.6 µM]	/	/	/
Cn1cnc(C(=O)N2C[C@@H](COc3ccccc3)[C@H](C(N)=O)C2)c1	2%	i	8%	-31%	?	2%	/	/	/
O=C(Nc1nc2c(F)cccc2s1)c1ccc2c(c1)OCCO2	/	/	-9%	/	/	?	9.9µM*	?	0.5µM*
O=C(Cc1ccccn1)NC1CCN(Cc2cccc(-c3ccc(F)c(F)c3)c2)CC1	/	/	5%	?	?	4%	/	/	/
O=C([C@@H]1C[C@H](F)CN1S(=O)(=O)c1ccc(Cl)s1)N1CCCCC1	-4%	i	-10%	-3%	-24%	-21%	/	/	/
